In the antibiotic and cytotoxicity screens of Wong et al. (2023):
Hit rate of the full screen: of about 39,000 compounds, about 3,300 (8.5%) were called active. What follows is part of a selection rich in actives, with near analogues and random picks from the rest.

system: HepG2; test: cytotoxicity call (relative viability < 0.9); conditions: 10 µM

SMILES	cytotoxicity call
COc1ccc(S(=O)(=O)Nc2cccc3c2O[C@H](CN(C)S(=O)(=O)c2ccccc2)[C@@H](C)CN([C@@H](C)CO)C3=O)cc1	inactive
C[C@@H]1CCCCO[C@@H](CN(C)Cc2ccc(Cl)c(Cl)c2)[C@H](C)CN([C@H](C)CO)C(=O)c2cc(NS(=O)(=O)c3cccs3)ccc2O1	inactive
C[C@@H]1CN([C@H](C)CO)C(=O)c2cc(NC(=O)Nc3ccccc3)ccc2O[C@H]1CN(C)S(=O)(=O)c1cn(C)cn1	active
C[C@H](CO)N1C[C@H](C)[C@@H](CN(C)Cc2ccc(-c3ccccc3)cc2)Oc2ccc(NC(=O)Nc3cccc4ccccc34)cc2C1=O	inactive
COc1ccc(CN(C)C[C@H]2OCCCC[C@H](C)Oc3ccc(NC(=O)Nc4cccc5ccccc45)cc3C(=O)N([C@H](C)CO)C[C@@H]2C)cc1	inactive
Cc1ccc(S(=O)(=O)Nc2ccc3c(c2)C(=O)N([C@@H](C)CO)C[C@H](C)[C@H](CN(C)C(=O)NC2CCCCC2)OCCCC[C@@H](C)O3)cc1	inactive
COc1ccc(S(=O)(=O)N(C)C[C@@H]2Oc3ccc(NC(=O)C4CC4)cc3C(=O)N([C@@H](C)CO)C[C@H]2C)cc1	inactive
O=C(C[C@@H]1C=C[C@@H](NC(=O)CN2CCOCC2)[C@@H](CO)O1)NCCc1ccccc1	inactive
C[C@@H]1CN([C@H](C)CO)C(=O)c2cc(C#Cc3ccccc3)cnc2O[C@H]1CN(C)S(=O)(=O)c1ccccc1F	inactive
Cc1ccc(S(=O)(=O)N(C)C[C@H]2Oc3ncc(Br)cc3C(=O)N([C@H](C)CO)C[C@@H]2C)cc1	inactive
C[C@@H]1CN([C@@H](C)CO)C(=O)c2cc(NC(=O)Cc3ccccc3)ccc2O[C@@H](C)CCCCO[C@H]1CN(C)S(=O)(=O)c1ccc(Cl)cc1	inactive
CC(C)NC(=O)Nc1cccc2c1O[C@@H](CN(C)Cc1ccc3c(c1)OCO3)[C@@H](C)CN([C@@H](C)CO)C2=O	inactive
C[C@@H]1CCCCO[C@@H](CN(C)Cc2ccc3c(c2)OCO3)[C@H](C)CN([C@H](C)CO)C(=O)c2cc(NC(=O)Nc3ccc(C(F)(F)F)cc3)ccc2O1	active
C[C@H]1CN([C@@H](C)CO)C(=O)c2cccc(NS(=O)(=O)c3ccc(F)cc3)c2O[C@@H]1CN(C)Cc1ccc(-c2ccccc2)cc1	inactive
C[C@@H]1CN([C@H](C)CO)C(=O)c2cc(C#CCN(C)C)cnc2O[C@@H]1CN(C)C(=O)CCN1CCCCC1	inactive
C[C@@H]1CN([C@@H](C)CO)C(=O)Cc2cc(NC(=O)Cc3ccccc3)ccc2O[C@H]1CN(C)Cc1ccc(C(F)(F)F)cc1	inactive
C[C@@H]1CN([C@@H](C)CO)C(=O)c2cc(NC(=O)CCC(F)(F)F)ccc2O[C@@H](C)CCCCO[C@H]1CN(C)Cc1ccncc1	inactive
Cc1ccc2nc(Nc3ccccc3)nc(-c3ccccc3)c2c1	inactive
COc1ccc([Si](C)(C)[C@H]2[C@H](CC(=O)N3CCC[C@H]3CO)O[C@@]3(C(=O)N(Cc4ccc(N5C(=O)c6cccc7cccc5c67)cc4)c4ccccc43)[C@@H]2C)cc1	inactive
Cc1ccc(S(=O)(=O)N(C)C[C@@H]2Oc3ccc(NS(=O)(=O)c4ccc(F)cc4)cc3CC(=O)N([C@H](C)CO)C[C@H]2C)cc1	inactive

SMILES	cytotoxicity call
Cc1ccccc1S(=O)(=O)N(C)C[C@@H]1Oc2ccc(NC(=O)Nc3cccc(C(F)(F)F)c3)cc2CC(=O)N([C@@H](C)CO)C[C@@H]1C	inactive
COc1ccc(S(=O)(=O)N(C)C[C@H]2OCCCC[C@H](C)Oc3ccc(NS(=O)(=O)c4ccc(Cl)cc4)cc3C(=O)N([C@@H](C)CO)C[C@H]2C)cc1	inactive
C[C@@H]1CN([C@H](C)CO)C(=O)c2cc(NC(=O)Nc3ccc(F)cc3)ccc2O[C@@H](C)CCCCO[C@@H]1CN(C)Cc1ccc(Cl)c(Cl)c1	inactive
C[C@@H]1CN([C@H](C)CO)C(=O)c2cccc(NC(=O)c3nc4ccccc4s3)c2O[C@@H]1CN(C)C(=O)Nc1ccc(C(F)(F)F)cc1	inactive
C[C@H](CO)N1C[C@H](C)[C@@H](CN(C)S(=O)(=O)c2cn(C)cn2)Oc2ccc(NC(=O)CCC(F)(F)F)cc2C1=O	inactive
C[C@H](CO)N1C[C@H](C)[C@@H](CN(C)S(=O)(=O)c2ccccc2)Oc2ccc(NS(=O)(=O)c3ccccc3)cc2C1=O	inactive
C[C@@H]1CN([C@H](C)CO)C(=O)CCCn2nncc2CO[C@H]1CN(C)C(=O)Nc1ccc(C(C)(C)C)cc1	inactive
COc1ccc(S(=O)(=O)Nc2ccc3c(c2)C(=O)N([C@H](C)CO)C[C@H](C)[C@H](CN(C)C(=O)Nc2ccc(C(F)(F)F)cc2)OCCCC[C@@H](C)O3)cc1	inactive
C[C@@H]1CCCCO[C@H](CN(C)Cc2ccccc2)[C@@H](C)CN([C@H](C)CO)C(=O)c2cc(NC(=O)c3ccccc3)ccc2O1	inactive
C[C@H](CO)N1C[C@H](C)[C@@H](CN(C)S(=O)(=O)c2ccc(C#N)cc2)OCc2cnnn2CCCC1=O	inactive
Cc1cc(C(C)(C)C)c(O)c(C(C)(C)C)c1	active
C=CCN(Cc1ccccc1)C(=O)[C@@H]1N(CCOCCO)C(=O)[C@@H]2[C@H](C(=O)O)[C@@H]3C=C[C@@]21O3	inactive
COc1ccc(S(=O)(=O)Nc2ccc3c(c2)CC(=O)N([C@@H](C)CO)C[C@H](C)[C@@H](CN(C)C(=O)Nc2c(C)noc2C)O3)cc1	inactive
Cc1ccc(S(=O)(=O)N(C)C[C@H]2Oc3ncc(-c4ccncc4)cc3C(=O)N([C@@H](C)CO)C[C@@H]2C)cc1	inactive
C[C@@H]1CN([C@@H](C)CO)C(=O)c2cc(NC(=O)Nc3ccc(F)cc3)ccc2O[C@H]1CN(C)Cc1ccc(C(F)(F)F)cc1	active
COc1ccc(S(=O)(=O)Nc2cccc3c2O[C@@H](CN(C)S(=O)(=O)c2ccc(F)cc2)[C@H](C)CN([C@@H](C)CO)C3=O)cc1	inactive
N=C(N)c1ccc2nc(-c3cc(CC(=O)N[C@@H](CC(=O)O)C(=O)O)cc(-c4cc(S(N)(=O)=O)ccc4O)c3O)[nH]c2c1	inactive
C[C@@H]1CN([C@@H](C)CO)C(=O)c2cc(NC(=O)CCCCCC(=O)Nc3ccccc3N)ccc2O[C@@H]1CN(C)CC1CCCCC1	inactive
COc1ccc(CC[C@@H](OC(=O)[C@H]2CCCCN2C(=O)Cc2ccccc2)c2cccc(OCC(=O)O)c2)cc1OC	active
